HEK293 tox: kills HEK 293 cells; HEK 293 viability, ATP luminescence (CellTiter-Glo), 48-72 h; actives 6.6% (n = 94,000); AID 1345083; Potency, µM (titrated, usually from 115 µM), most hits filed as inhibitors; also: nearly all actives have a fitted effect of over 60% in size
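Luminescence from cellular ATP, measured with CellTiter-Glo, indicates HEK 293 viability. Cells plated at 250 cells/well are treated with compound for 48 or 72 hr at 37 degree Celsius before reagent addition.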
SNCA viab count: counter-screen for SNCA expression inhibitors: cell viability | HEK-293-SNCA-luc viability, GF-AFC fluorescence, 24 h | Potency, µM (top dose mostly 57.1 µM), most hits filed as cytotoxic | actives 0.12% (n = 150,000) | AID 1671193; also: nearly all actives have a fitted effect of over 30% in size
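HEK-293-SNCA-luc cells (1500/well) plated 24 h, then exposed 24 h to a dilution series; GF-AFC added 30 min at 37C, fluorescence 405/540 nm; normalised to medium-only and DMSO wells, Hill fit.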
SNCA expr inh: inhibitors of alpha-synuclein (SNCA) gene expression; actives 0.17% (n = 140,000); Potency, µM (series often up to 57.2 µM), usual class: inhibitors; HEK-293 SNCA-luciferase knock-in, luminescence, 24 h; also: nearly all actives have a fitted effect of over 45% in size
FLuc inh: inhibitors of firefly (Photinus pyralis) luciferase. AID 1347043. actives 2.5% (n = 76,000). Potency, µM (series often up to 115 µM), usual class: inhibitors. P08659. purified P. pyralis luciferase, luminescence, biochemical; also: nearly all actives have a fitted effect of over 65% in size
Target sequence (P08659 whole entry, looked up): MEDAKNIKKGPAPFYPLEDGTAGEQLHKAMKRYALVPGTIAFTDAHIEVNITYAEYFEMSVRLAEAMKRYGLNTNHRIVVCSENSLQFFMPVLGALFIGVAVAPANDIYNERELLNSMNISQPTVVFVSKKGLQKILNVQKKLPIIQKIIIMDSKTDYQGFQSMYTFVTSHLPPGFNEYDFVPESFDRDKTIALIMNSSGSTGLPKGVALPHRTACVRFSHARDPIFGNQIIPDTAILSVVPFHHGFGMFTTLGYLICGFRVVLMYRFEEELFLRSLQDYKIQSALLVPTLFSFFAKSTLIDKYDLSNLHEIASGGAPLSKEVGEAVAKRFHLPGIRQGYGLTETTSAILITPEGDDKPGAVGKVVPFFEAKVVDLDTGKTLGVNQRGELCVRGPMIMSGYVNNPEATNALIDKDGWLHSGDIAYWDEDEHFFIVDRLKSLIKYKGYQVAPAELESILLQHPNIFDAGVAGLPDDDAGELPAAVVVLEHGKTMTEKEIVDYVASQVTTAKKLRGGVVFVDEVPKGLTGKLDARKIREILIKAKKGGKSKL
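Biochemical qHTS: compound (6-point titration) added to 10uM D-luciferin plus 10uM ATP in Tris acetate pH 7.5 buffer with Mg, Tween-20 and BSA, then purified enzyme at 10nM; light output imaged.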
hNpr1 antagonist: human Npr1 receptor antagonism; actives 1.6% (n = 76,000); P16066; AID 1347048; HEK293 hNpr1 GloSensor cGMP, ANP-stimulated luminescence; Potency, µM (doses to about 46.3 µM), usual class: inhibitors; calls by dose curve; also: nearly all actives have a fitted effect of over 60% in size
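Compound pre-incubated 30 min at room temperature on GloSensor-loaded HEK293 cells stably carrying hNpr1 and the pGS-40F cGMP biosensor. Stimulation uses hNppA at 0.1 nM final; luminescence is taken at baseline and 20 min post-agonist.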
NIH3T3 tox: NIH 3T3 cell cytotoxicity; NIH 3T3 viability, CellTiter-Glo ATP luminescence, 48-72 h; Potency, µM (series often up to 96.7 µM), hits mostly inhibitors; actives 4.3% (n = 94,000); AID 1345082; also: nearly all actives have a fitted effect of over 55% in size
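Luminescent ATP readout (CellTiter-Glo, 10 min RT) after 48 or 72 hr compound exposure of NIH 3T3 cells seeded at 400 cells/well in 1536-well format; quantitative HTS.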
Npr1 antag conf: hNpr1 antagonism, confirmation assay; AID 1347044; HEK293 hNpr1 cGMP GloSensor luminescence, ANP-stimulated; Potency, µM (doses to about 57.6 µM), actives largely listed as inhibitors; shares compounds with hNpr1 antagonist; actives 76% (n = 1,400); calls by dose curve; also: nearly all actives have a fitted effect of over 70% in size
Npr2 selectivity: hNpr2 antagonism, selectivity versus Npr1; shares compounds with hNpr1 antagonist; AID 1347046; actives 67% (n = 1,400); HEK293 hNpr2 GloSensor cGMP luminescence, CNP-stimulated; Potency, µM (doses to about 57.6 µM), actives largely listed as inhibitors; calls by dose curve; also: nearly all actives have a fitted effect of over 70% in size
FLuc inh counter: FLuc enzyme inhibition, Npr1 counter-screen. shares compounds with hNpr1 antagonist. purified FLuc enzyme, luminescence, Km substrate. Potency, µM (series often up to 57.6 µM), usual class: inhibitors. actives 0.7% (n = 1,400). AID 1347047
GloSensor cGMP: counter-screen for Npr1 antagonists: GloSensor control cell line | Potency, µM (series often up to 57.6 µM), most hits filed as inhibitors | actives 69% (n = 1,400) | AID 1347051 | shares compounds with hNpr1 antagonist | HEK293 GloSensor cGMP, SNP-stimulated, luminescence; calls by dose curve; also: nearly all actives have a fitted effect of over 70% in size
Hits are given with their value; 0 = inactive; ? = inconclusive; - = no result shown; [ ] = another dose, or the depositor's remark. An excerpt weighted towards active compounds, which were near 7.4% of everything screened. Unless noted, calls follow the shape of the dose curve; as a rule, active = well fitted curve in the direction sought with a large enough effect; inconclusive = small, poorly fitted or top-dose-only effect, or another doubt; inactive = no such curve, though single readings can be large; an effect the other way counts as inactive or inconclusive.

SMILES	HEK293 tox	SNCA viab count	SNCA expr inh	FLuc inh	hNpr1 antagonist	NIH3T3 tox	Npr1 antag conf	Npr2 selectivity	FLuc inh counter	GloSensor cGMP
O=C(Nc1cccnc1)c1nc2c(o1)CCN(Cc1ccc(F)cc1F)CC2	?	0	0	0	32µM	?	40µM	40µM	0	35µM
COc1ccc([C@@H]2CN(c3nnnn3-c3ccccc3)C[C@H]2NC(C)=O)cc1	0	0	0	0	?	0	?	?	0	0
CCOc1ccc(CN2CCN(c3nc4ccccc4o3)CC2CCO)cc1 (stereo not given)	35µM	0	0	0	14µM	0	22µM	24µM	0	22µM
COc1cc2c(cc1OC)C(C[C@H]1CN(C(=O)c3ccc4c(c3)OCO4)CC[C@H]1CC(=O)O)=NCC2	0	0	0	0	0	0	-	-	-	-
O=C(Cc1ccccc1)NCC1CN(Cc2cccc(Cl)c2)CC12CN(c1ccccc1)C2 (stereo not given)	?	0	0	0	0	?	-	-	-	-
CCN1C(=O)C2CC3(CCN(Cc4cn[nH]c4-c4cccs4)CC3)CN2C1=O (stereo not given)	0	0	0	0	0	0	-	-	-	-
O=C(Nc1cccc(C(F)(F)F)c1)c1nc2c(o1)CCN(Cc1ccccc1F)CC2	63µM	0	0	0	?	50µM	?	?	0	?
CS(=O)(=O)c1ccc(CN2CC[C@@H](c3ccc4ccccc4c3)[C@H](O)C2)cc1	40µM	0	0	0	?	?	?	?	0	24µM
CCOC1CCOC2(CCN(C(=O)c3ccncc3)CC2)C1 (stereo not given)	0	0[12.5 µM]	0	0	0	0	-	-	-	-
COCCNC(=O)c1nc2cccnc2n(-c2ccccc2OC)c1=O	0	0	0	-	-	0	-	-	-	-
CC(C)CN(CC1CN(C(=O)c2ccccc2)CCO1)C(=O)c1cccc2ccccc12 (stereo not given)	?	0	0	0	0	?	-	-	-	-
COc1ccc(-c2cc(C[C@@H]3C[C@H](NCc4ccncc4)C3(C)C)no2)cc1	?	0	0	0	22.4µM	?	19.8µM	28µM	0	19.8µM
Cc1noc(C)c1CN1CCc2nc(C(=O)Nc3cccc(C(F)(F)F)c3)oc2CC1	?	0	0	0	32µM	?	28µM	31µM	0	20µM
CC(=O)Nc1nc2c(s1)C[C@@H]1[C@](C)(CO)[C@H](O)CC[C@@]1(C)[C@@H]2CC(=O)N1CCOCC1	0	0	0	0	0	0	-	-	-	-
COc1ccccc1CN1CCc2nc(C(=O)Nc3cccc(C(F)(F)F)c3)oc2CC1	32µM	0	0	0	?	28µM	22µM	24µM	0	24µM
CC(C)NC(=O)N1C2CCC1CN(c1ccc(C(F)(F)F)cc1)C2	?	0	?	-	-	?	21µM	19µM	0	15µM
C[S+](=O)([O-])CCn1ncc2cc(OCC3CCN(c4ncc(F)cn4)CC3)ccc21	-	-	-	-	-	-	13µM	?	0	11µM
CS(=O)(=O)c1ccc(CN2CCC[C@H]2c2nc(-c3ccnc(N4CCOCC4)c3)no2)cc1	0	0	0	0	0	0	-	-	-	-
CC(c1ccc(-c2cc(N3CCN(C)CC3)nc(N)n2)cc1)N1CCOCC1 (stereo not given)	?	0	0	0	0	0	-	-	-	-
Cc1nc2cccnc2n1CC1CCCN(S(=O)(=O)c2ccc(F)cc2F)C1 (stereo not given)	?	0	0	0	?	?	-	-	-	-
O=C(CCCc1ccccc1)N1CCC2(CC1)CC(Cc1nc(-c3cccnc3)no1)CCO2 (stereo not given)	35µM	?	0	0	16µM	?	22µM	19µM	0	19µM
CC(=O)N1Cc2ccccc2CC2(CCCN(C)C2)C1 (stereo not given)	0	0	0	-	-	0	-	-	-	-
COc1ccc(CCC(=O)N2CCC(c3noc(COc4ccc(C)cc4)n3)C2)cc1 (stereo not given)	?	0	0	-	-	?	-	-	-	-
Cn1ccc(NC(=O)[C@@H]2C[C@@H](c3ccc(F)cc3)N(Cc3ccccc3)C2)n1	50µM	0	0	0	35µM	?	40µM	35µM	0	35µM
O=C(Nc1ccc(F)cc1)c1c[nH]c2cccnc12	?	?	0	-	-	?	?	?	4.4µM	22µM
SMILES	HEK293 tox	SNCA viab count	SNCA expr inh	FLuc inh	hNpr1 antagonist	NIH3T3 tox	Npr1 antag conf	Npr2 selectivity	FLuc inh counter	GloSensor cGMP
COc1ccc(CNC(=O)N2CCC(Oc3ccc(-c4noc(C5CC5)n4)cc3)C2)cc1 (stereo not given)	?	?	0	0	18µM	?	?	?	?	?
Cc1nc(CN2CCOC3(CCN([S+](=O)([O-])c4ccccc4C)CC3)C2=O)cs1	?	0	0	0	0	0	-	-	-	-
COC(=O)[C@@H]1Cc2ncn(Cc3ccc(OC)cc3)c2CN1S(=O)(=O)Cc1ccccc1	0	?	0	0	0	?	-	-	-	-
O=C(NCc1cccc(Cl)c1)c1cc2n(n1)CC(c1ccc3c(c1)OCO3)OC2 (stereo not given)	?	0	0	0	0	?	-	-	-	-
O=C(c1ccccc1)N1CCC(N2C(=O)C(O)C23CCCCC3)CC1 (stereo not given)	0	0	0	0	0	0	-	-	-	-
O=C(Cc1ccc(F)cc1)N1CCN(c2cc(-c3ccc(Cl)cc3)[nH]n2)CC1	40µM	0	0	0	?	?	?	?	0	?
O=C(NCc1cccnc1)c1nc(-c2ccc(F)cc2)c2ccccn12	?	0	0	0	0	?	-	-	-	-
CN(C)Cc1nnc(C2CC(NC(=O)c3ccc4ncccc4c3)C2)n1C (stereo not given)	0	0	0	0	0	0	-	-	-	-
COc1ccc(CCC(=O)N2CCC(Cc3nc(C4CCOCC4)no3)CC2)cc1	?	0	0	0	0	0	-	-	-	-
C#CCN(C)CC[C@@H]1CC[C@H](O)[C@@H](C(=O)NCc2ccc(OC)cc2)O1	0	0	0	0	0	0	-	-	-	-
CCN(CC)C(=O)N1CCC(Oc2ccc(-c3noc(COC)n3)cc2)C1 (stereo not given)	?	?	0	0	7.9µM	0	11µM	14µM	0	12µM
